Screens as filed in PubChem BioAssay.
Only some compounds are listed: those with a hit (about 2.6% of all), similar ones and a draw of the others.
PABP polyA inh: blocks human PABP binding to poly(A) RNA; P11940; fluorescence polarization; calls only at 35 µM; 1% of 290,000 active;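 further: calls also rest on retests at 20 µM and on dose response follow-up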
PHOSPHO1 inh: inhibitors of human PHOSPHO1 phosphatase; recombinant PHOSPHO1, absorbance phosphatase assay; inhibition, % at 13.3 µM; 1.1% of 290,000 active; AID 1565; in the data active means inhibition above about 60%
eIF4H inh: inhibitors of RNA binding by human eIF4H. Q15056. eIF4H fluorescence polarization binding assay. inhibition, % at 35 µM. 0.94% of 290,000 active. AID 2012;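 further: calls also rest on retests at 20 µM and on dose response follow-up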
PABP1 MLLE inh: blocks PAM2 peptide binding to the PABP1 MLLE domain; inhibition, % at 20 µM; 0.36% of 360,000 active; P11940; GST-MLLE / FITC-PAM2 fluorescence polarization; AID 588489; in the data active means inhibition above about 35%, passing the limit was not always enough;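 further: plate controls were DMSO wells with GST-MLLE for no effect and wells lacking GST-MLLE protein for full effect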
APOBEC3A inh: inhibitors of human APOBEC3A DNA deaminase; inhibition, % at 20 µM; 0.41% of 330,000 active; recombinant A3A, FAM/TAMRA ssDNA deamination fluorescence; AID 493011;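 active means at least 40% inhibition at 20 µM here, with at most 30% in a related deaminase screen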;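 further: plate controls were A3A with DMSO for no effect and wells lacking A3A enzyme for full effect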
A3G deaminase: APOBEC3G (human) deaminase inhibition | inhibition, % at 20 µM | recombinant A3G, ssDNA deamination FAM/TAMRA fluorescence | 0.28% of 330,000 active | AID 493012;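 active means inhibition of at least 40% at 20 µM, with no more than 30% in the related APOBEC3A deaminase screen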;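 further: plate controls were DMSO wells with A3G for no effect and wells lacking A3G enzyme for full effect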
Target sequence (Q9HC16 whole entry, looked up): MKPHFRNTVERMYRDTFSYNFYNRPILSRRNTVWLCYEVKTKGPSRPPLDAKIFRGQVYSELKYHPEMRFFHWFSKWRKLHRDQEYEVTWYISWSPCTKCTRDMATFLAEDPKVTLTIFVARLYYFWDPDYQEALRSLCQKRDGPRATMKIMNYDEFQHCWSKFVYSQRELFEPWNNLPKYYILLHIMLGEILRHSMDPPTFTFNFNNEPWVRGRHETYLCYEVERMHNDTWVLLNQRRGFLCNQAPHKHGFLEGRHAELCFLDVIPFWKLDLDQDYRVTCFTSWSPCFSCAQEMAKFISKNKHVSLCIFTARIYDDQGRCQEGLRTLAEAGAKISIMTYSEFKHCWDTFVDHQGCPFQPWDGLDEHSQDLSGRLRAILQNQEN
Active calls of the source: *; i = inactive; ? = inconclusive; / = not tested or not shown; + = active, no number. Unless noted, how the calls were made is not given here.

SMILES	PABP polyA inh	PHOSPHO1 inh	eIF4H inh	PABP1 MLLE inh	APOBEC3A inh	A3G deaminase
O=C(/C=C/c1ccco1)Nc1ccccc1C(=O)O	+	-14	95	16	94	72
CCCC(=O)OCC(=O)Nc1cc([N+](=O)[O-])ccc1OC	i	13	7	-8	-2	-5
CC(C)n1c(=O)c2ccccc2n1C(=O)c1ccccc1	/	/	/	7	/	/
CC1CCC2(CC1)NC(=O)N(CC(=O)Nc1sc3c(c1C(N)=O)CCC3)C2=O (stereo unspecified)	+	13	76*	-53	56	33
C=CCn1c(COc2ccc(F)cc2)nnc1SCC(=O)NC1CC1	/	/	/	-5	0	-4
O=C(CCCSc1nc2ccccc2c(=O)[nH]1)c1ccc(F)cc1	i	-18	84*	-13	1	3
CSc1nc(O)c(C(c2ccccc2Cl)c2c(O)nc(SC)[nH]c2=O)c(=O)[nH]1	/	/	/	-16	0	2
c1ccc2[nH]c(CCCc3nc4ccccc4[nH]3)nc2c1	i	-2	-8	-36	-6	-2
O=C(CCN1C(=O)c2ccccc2C1=O)Nc1cccnc1	i	6	0	-12	0	-1
CCN1C(=O)C2C(C1=O)N1C(c3ccccc3)C3C(=O)N(CC)C(=O)C3N1C2c1ccccc1 (stereo unspecified)	i	16	4	-4	-7	-9
Cc1ccsc1C(=O)N1CCC1(C)C(=O)NCC(C)(C)C (stereo unspecified)	/	/	/	-8	/	/
O=C1NCCN(Cc2ccc(Cl)c(F)c2)C1CC(=O)N1CCc2ccccc2C1 (stereo unspecified)	i	2	54*	25	-5	-3
O=C1CCCC2=C1C(c1ccc(O)c(O)c1)Nc1ccc3ncccc3c12 (stereo unspecified)	+	43	74*	-12	12	13
CC1CC1C(=O)OCC(=O)Nc1ccc2[nH]c(=O)[nH]c2c1 (stereo unspecified)	+	46	?	-13	2	6
COc1ccc(-c2nnc(NC(=O)Cc3ccccc3)s2)c(OC)c1	i	43	2	4	2	1
CCc1ccc(/C=N\NC(=O)c2ccc(Br)o2)s1	i	12	2	2	-2	-5
CCOc1cc(S(=O)(=O)n2ccc(C)n2)ccc1Br	i	24	1	3	-1	1
COC(=O)c1ccc(NC(=O)CN2CCOCC2)cc1	i	74*	-2	6	-1	-5
Cc1nc(S/C(=C\c2ccc(-c3ccc(C(=O)O)c(Cl)c3)o2)C(=O)O)n[nH]1	+	45	75*	-78	/	/
Cc1ccc(C(=O)CSC2=C(C#N)C(c3ccco3)C3=C(CC(C)(C)CC3=O)N2)cc1 (stereo unspecified)	i	76*	13	0	-3	-4
O=C(CCc1cn2ccccc2n1)NC1CCCc2c1cnn2-c1ccccc1F (stereo unspecified)	/	75*	/	-5	-5	-9
COc1cccc(N2CC(=O)N(c3cccc(OC)c3)CC2=O)c1	i	60*	-5	0	-1	-9
COc1ccc(NC(=O)CN2C(=O)NC(C)(c3ccc(C)cc3)C2=O)cn1 (stereo unspecified)	/	/	/	0	3	-4
Cc1ccc(C)c(S(=O)(=O)Nc2ccc3oc(C)c(C(=O)O)c3c2)c1	+	18	87*	4	83	38
Cc1ccc(CNC(=O)C2CCCN(c3nc4ccsc4c(=O)s3)C2)cc1 (stereo unspecified)	i	34	-4	6	-2	-5
SMILES	PABP polyA inh	PHOSPHO1 inh	eIF4H inh	PABP1 MLLE inh	APOBEC3A inh	A3G deaminase
O=C(O)c1cccc(-c2ccc(/C=N/Nc3ccc([N+](=O)[O-])cc3)o2)c1	+	13	54	-141	-1	-7
O=C(CSc1ccc(-c2ccccn2)nn1)c1ccc([N+](=O)[O-])cc1	i	-26	-4	26	-1	-7
Cc1c(C)c2ccc(OCC(=O)NCCCn3ccnc3)cc2oc1=O	i	35	-19	-6	1	1
O=C(Nc1ccc(Cl)cc1)c1ccc2sc([C@@H]3O[C@H](CO)[C@H](O)[C@H](O)[C@H]3O)nc2c1	/	/	/	-4	/	/
COc1ccc(C(=O)Nc2ccc(C(=O)N3CCCCC3C)cc2)c(OC)c1OC (stereo unspecified)	i	75*	-5	8	1	3
Cc1[nH]nc2c(=S)[nH]c(=O)[nH]c12	/	/	/	40*	/	/
C[C@H](N)c1nnc(SCc2c(Cl)cccc2Cl)o1	i	47	-2	-75	3	5
CC(NC(=O)c1ccccc1O)c1ccccc1 (stereo unspecified)	i	6	-4	-11	-4	-3
CCCc1nc2sc3ccccc3c(=O)c2c(=O)n1Cc1ccc(OC)cc1	i	-1	-1	-6	-1	-3
CN1OC[C@@H]2CN(S(=O)(=O)c3cccc4ccccc34)[C@H](c3ccc(-c4ccccc4)cc3)C[C@@H]21	/	/	/	-14	/	/
CC(=O)c1ccc(-n2c(-c3cc(-c4ccco4)[nH]n3)n[nH]c2=S)cc1	i	97*	56	-21	2	37
Nc1ccccc1SC1CC(=O)N(Cc2ccccc2)C1=O (stereo unspecified)	+	9	+	28	0	-1
COc1ccc(/C=C2\SC(=S)N(CC3CCCO3)C2=O)cc1 (stereo unspecified)	i	4	-6	8	2	-3
CN1CCc2nc(NC(=O)c3cccc(OC(F)F)c3)sc2C1	+	14	74*	-64	-4	-2
CCOC(=O)CSC1=C(C#N)C(c2ccc(F)cc2)C(C(C)=O)=C(C)N1 (stereo unspecified)	i	79*	-10	-33	1	-1
O=C(NC(c1ccc(F)cc1)c1ccc2ccccc2n1)C1CCN(Cc2cccc(C(F)(F)F)c2)CC1 (stereo unspecified)	/	/	/	6	/	/
CNC(=S)N/N=C/c1ccc(-c2ccc(C(=O)O)cc2)o1	+	49	54*	9	12	0
CC12CCC(O)CC1=CCC1C2CCC2(C)C1CCC21CCC(=O)O1 (stereo unspecified)	+	3	12*	-4	/	/
Cc1ccc2cc(C(c3nnnn3C(C)(C)C)N3CCCC3)c(=O)[nH]c2c1C (stereo unspecified)	i	94*	-8	/	/	/
O=C(O)c1cccc(NC(=S)NC(=O)c2ccncc2)c1	i	0	-5	44*	-4	-8
Cc1nonc1NC(=O)CSc1nc2ccccc2o1	+	35	83*	2	-1	-6
CCCN(C(=O)c1cccc(-n2cccc2)c1)c1c(N)n(Cc2ccccc2)c(=O)[nH]c1=O	/	/	/	-35	80	31
COc1ccc(N2CC(C(=O)NC3=NCCS3)CC2=O)cc1 (stereo unspecified)	i	10	5	-15	-2	-14
S=c1[nH]nc(COc2ccc(Cl)cc2)o1	i	103*	4	-83	-6	-4
